Active and inactive are the calls of the source.
How the values were obtained:
[1] = small molecules captured by biotinylated probe aFSTL3 – biochemical, small-molecule microarray, fluorescence 635/667, stem cell growth factor project, primary screen (AID 1064); settings: higher = more signal;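 note: measures binding of the biotinylated anti-FSTL3 antibody to printed compounds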
[2] = binders from COS7 lysate, DM2A8 probe, primary screen, torsin A project, cell lysate, small-molecule microarray, fluorescence 635/667 (AID 1065); settings: higher = more signal, COS7 lysate expressing mutant human TOR1A
[3] = small molecules captured by biotinylated probe aFGF2 – biochemical, small-molecule microarray, fluorescence 635/667, stem cell growth factor project, primary screen (AID 1067); settings: higher = more signal;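 note: measures binding of biotinylated aFGF2 protein to printed compounds on slides; z-score merges feature fluorescence and signal-to-noise across triplicate slides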
[4] = small molecules captured by biotinylated probe aFGF10 – biochemical, small-molecule microarray, fluorescence 635/667, stem cell growth factor project, primary screen (AID 1071); settings: higher = more signal;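 note: score merges 667 nm spot intensity and signal to noise from triplicate slides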
[5] = target: Neurogenic locus notch homolog protein 2 (Homo sapiens) (UniProt Q04721); test: small molecules binding Notch2 protein – biochemical, small-molecule microarray, 635 nm fluorescence, stem cell growth factors, primary screen (AID 1073); settings: higher = more signal
Neurogenic locus notch homolog protein 2 (Homo sapiens), sequence (Q04721 whole entry, looked up, canonical isoform): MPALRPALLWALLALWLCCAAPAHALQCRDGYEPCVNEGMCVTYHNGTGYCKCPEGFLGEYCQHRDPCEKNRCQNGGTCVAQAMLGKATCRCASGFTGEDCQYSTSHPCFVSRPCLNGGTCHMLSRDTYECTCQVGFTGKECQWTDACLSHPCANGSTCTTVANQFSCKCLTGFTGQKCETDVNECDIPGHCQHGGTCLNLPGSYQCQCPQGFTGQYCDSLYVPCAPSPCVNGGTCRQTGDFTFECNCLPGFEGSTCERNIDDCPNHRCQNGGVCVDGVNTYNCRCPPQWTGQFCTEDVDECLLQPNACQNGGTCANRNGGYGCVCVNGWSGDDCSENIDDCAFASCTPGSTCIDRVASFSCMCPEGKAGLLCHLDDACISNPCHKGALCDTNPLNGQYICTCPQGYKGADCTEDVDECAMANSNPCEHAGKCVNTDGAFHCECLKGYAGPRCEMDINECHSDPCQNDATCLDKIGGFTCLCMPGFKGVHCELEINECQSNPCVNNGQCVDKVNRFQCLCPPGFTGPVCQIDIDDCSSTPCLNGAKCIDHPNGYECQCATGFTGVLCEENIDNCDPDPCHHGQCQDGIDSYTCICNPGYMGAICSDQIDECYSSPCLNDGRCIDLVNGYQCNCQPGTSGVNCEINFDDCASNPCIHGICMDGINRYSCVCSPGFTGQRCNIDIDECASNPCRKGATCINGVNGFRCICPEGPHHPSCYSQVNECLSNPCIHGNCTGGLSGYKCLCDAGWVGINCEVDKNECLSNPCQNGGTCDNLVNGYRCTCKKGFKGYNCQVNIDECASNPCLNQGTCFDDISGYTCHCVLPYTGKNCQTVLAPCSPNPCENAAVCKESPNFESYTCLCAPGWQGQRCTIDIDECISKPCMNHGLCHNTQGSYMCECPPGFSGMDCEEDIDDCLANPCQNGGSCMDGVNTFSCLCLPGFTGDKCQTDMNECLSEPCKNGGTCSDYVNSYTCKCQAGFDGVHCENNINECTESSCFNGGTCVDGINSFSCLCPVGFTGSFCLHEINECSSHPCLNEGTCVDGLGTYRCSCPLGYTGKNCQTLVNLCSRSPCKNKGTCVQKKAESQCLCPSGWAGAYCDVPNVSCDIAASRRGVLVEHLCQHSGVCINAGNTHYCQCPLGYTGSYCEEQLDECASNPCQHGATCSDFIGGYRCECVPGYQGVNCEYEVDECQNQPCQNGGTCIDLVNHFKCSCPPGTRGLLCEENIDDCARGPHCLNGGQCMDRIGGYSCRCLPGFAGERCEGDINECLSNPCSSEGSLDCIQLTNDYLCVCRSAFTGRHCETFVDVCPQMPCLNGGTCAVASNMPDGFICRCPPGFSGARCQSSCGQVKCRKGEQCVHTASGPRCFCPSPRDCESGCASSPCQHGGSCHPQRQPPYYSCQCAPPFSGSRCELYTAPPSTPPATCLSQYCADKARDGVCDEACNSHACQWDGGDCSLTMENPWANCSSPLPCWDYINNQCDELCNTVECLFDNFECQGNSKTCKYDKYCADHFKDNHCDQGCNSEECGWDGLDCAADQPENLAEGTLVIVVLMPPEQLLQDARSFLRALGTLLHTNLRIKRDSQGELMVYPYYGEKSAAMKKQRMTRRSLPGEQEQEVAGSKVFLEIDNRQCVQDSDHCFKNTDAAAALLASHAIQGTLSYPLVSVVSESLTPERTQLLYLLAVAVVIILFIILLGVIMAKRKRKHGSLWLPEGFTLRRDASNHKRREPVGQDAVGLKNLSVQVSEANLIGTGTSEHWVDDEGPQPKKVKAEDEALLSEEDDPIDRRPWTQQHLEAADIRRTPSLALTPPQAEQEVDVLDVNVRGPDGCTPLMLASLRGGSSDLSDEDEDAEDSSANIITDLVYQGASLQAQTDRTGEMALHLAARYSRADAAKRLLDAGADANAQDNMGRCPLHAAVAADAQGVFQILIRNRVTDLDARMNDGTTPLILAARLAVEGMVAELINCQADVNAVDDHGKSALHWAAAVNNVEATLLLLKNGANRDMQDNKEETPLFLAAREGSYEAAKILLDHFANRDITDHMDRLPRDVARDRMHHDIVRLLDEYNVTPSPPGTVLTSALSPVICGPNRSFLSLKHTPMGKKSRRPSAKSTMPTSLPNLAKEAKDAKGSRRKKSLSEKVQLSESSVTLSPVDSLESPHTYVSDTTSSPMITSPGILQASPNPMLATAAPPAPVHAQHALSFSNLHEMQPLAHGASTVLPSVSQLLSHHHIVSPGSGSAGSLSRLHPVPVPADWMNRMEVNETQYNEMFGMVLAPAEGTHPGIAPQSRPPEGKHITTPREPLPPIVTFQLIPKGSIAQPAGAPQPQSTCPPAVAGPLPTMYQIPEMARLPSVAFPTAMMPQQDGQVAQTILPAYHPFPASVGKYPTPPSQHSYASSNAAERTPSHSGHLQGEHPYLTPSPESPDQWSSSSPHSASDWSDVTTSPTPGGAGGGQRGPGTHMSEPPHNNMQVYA

[6] = target: Pro-neuregulin-1, membrane-bound isoform (Homo sapiens) (UniProt Q02297); test: small molecules binding neuregulin-1 protein – biochemical, small-molecule microarray, fluorescence 635/667, psychiatric disease protein project, primary screen (AID 1075); settings: NRG1 binding, 635 nm fluorescence, higher = more signal;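 note: score combines 667 nm spot fluorescence with signal to noise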
Pro-neuregulin-1, membrane-bound isoform (Homo sapiens), sequence (Q02297 whole entry, looked up, the tested form may be a part, canonical isoform): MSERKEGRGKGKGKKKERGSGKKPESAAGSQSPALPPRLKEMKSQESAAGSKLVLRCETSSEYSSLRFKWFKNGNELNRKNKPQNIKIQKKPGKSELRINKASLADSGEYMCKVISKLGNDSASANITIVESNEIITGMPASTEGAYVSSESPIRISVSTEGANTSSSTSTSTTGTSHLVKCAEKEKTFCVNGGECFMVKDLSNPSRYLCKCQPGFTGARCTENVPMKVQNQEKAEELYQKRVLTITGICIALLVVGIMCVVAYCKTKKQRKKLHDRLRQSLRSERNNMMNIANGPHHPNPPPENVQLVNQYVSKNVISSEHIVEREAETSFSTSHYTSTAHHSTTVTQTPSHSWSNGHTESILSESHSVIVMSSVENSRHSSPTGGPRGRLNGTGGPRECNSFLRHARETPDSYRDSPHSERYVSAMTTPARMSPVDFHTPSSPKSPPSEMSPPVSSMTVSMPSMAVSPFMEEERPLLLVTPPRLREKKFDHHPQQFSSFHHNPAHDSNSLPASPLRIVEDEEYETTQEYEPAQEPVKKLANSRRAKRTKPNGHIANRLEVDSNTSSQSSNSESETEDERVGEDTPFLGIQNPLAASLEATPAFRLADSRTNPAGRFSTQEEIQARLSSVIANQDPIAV

[7] = system: Neuregulin-1 EGF-like domain; test: small molecules binding NRG1 EGF domain – biochemical, small-molecule microarray, 635 nm fluorescence, primary screen (AID 1081); settings: higher = more signal;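 note: binding of the protein to compounds printed on small-molecule microarray slides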
[8] = FRG1 expression reporter modulators in myotubes – cell-based, C2C12 myotubes, firefly/Renilla luciferase, luminescence, FRG1 inhibition for FSHD, primary screen (AID 1084); settings: FRG1 promoter luciferase, higher = more signal, called active from +8 up or from −8 down
[9] = small molecules captured by biotinylated probe aFST – biochemical, small-molecule microarray, fluorescence 635/667, stem cell growth factor project, primary screen (AID 1086); settings: higher = more signal;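 note: score merges 667 nm fluorescence with signal-to-noise of each printed compound spot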
[10] = binders of probe aHhip on microarray, primary screen, stem cell growth factor project, biochemical, small-molecule microarray, fluorescence 635/667 (AID 1087); settings: higher = more signal;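 note: score merges spot fluorescence at 667nm with spot signal to noise ratio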

Row | SMILES | composite z-score [1] | composite z-score [2] | composite z-score [3] | composite z-score [4] | composite z-score [5] | composite z-score [6] | composite z-score [7] | z-score [8] | composite z-score [9] | composite z-score [10]
1 | [N-]=[N+]=NCc1ccccc1[C@H]1OC(c2ccc(OCCCO)cc2)=N[C@@]1(Cc1ccccc1)C(=O)N1CCCCC1 | -0.222 | 0.368 | 0.022 | 0.78 | 1.46 | 0.947 | 1.18 | -2.51 (inactive) | 0.573 | -0.201
2 | COc1cc2c(cc1O)C=[N+](Cc1cc3c(cc1Br)OCO3)CC2 | 0.305 | 0.08 | -0.131 | 0.0873 | -0.441 | 0.632 | 0.042 | 2.28 (inactive) | -0.332 | -0.137
3 | COc1ccc([Si](C)(C)[C@@H]2[C@@H](CCO)O[C@]3(C(=O)N(Cc4cccc(N5CCOC5=O)c4)c4ccccc43)[C@H]2C)cc1 | 0.0806 | 0.229 | -0.0704 | 0.289 | 1.03 | 0.775 | 0.953 | -1.65 (inactive) | 0.0855 | -0.156
4 | NC(=O)N1C(=O)C2C(C1=O)C1C=C(CCCO)C2C(C2CC2)N1Cc1cc2c(cc1Br)OCO2 (stereo not given) | 0.225 | -0.13 | -0.093 | -0.33 | -0.191 | 0.946 | 0.982 | -0.472 (inactive) | 0.0364 | -0.0994
5 | CC(C)C(=C=CC[C@H](O)c1ccc(CO)o1)CCO | 0.0959 | 1.5 | -0.141 | 0.153 | -0.57 | 1.57 | 1.16 | 0.859 (inactive) | 0.164 | -0.202
6 | NCCCCCNC(=O)[C@H]1C[C@H]2C(=O)N[C@@H](Cc3ccccc3)C(=O)N2[C@H]1c1cccc(OCCO)c1 | 2.24 | 0.387 | 0.0364 | 0.116 | 0.352 | 2.05 | 0.408 | 1.27 (inactive) | 1.04 | 0.705
7 | O=C1[C@@]23C=C(Br)[C@H](C[C@@H]2COC3)[C@]12CO2 | -0.199 | -0.582 | -0.12 | -0.536 | -1.71 | -0.279 | -1.15 | 0.126 (inactive) | -0.541 | -0.0065
8 | C=C(CCCC)C(=O)CC[C@H](OC(=O)c1cccnc1)c1ccc(OCCO)cc1 | 0.242 | 1.4 | -0.116 | 0.149 | -0.65 | 0.766 | 0.761 | -0.916 (inactive) | -0.0065 | -0.0994
9 | COC(=O)[C@@]1(Cc2ccc(OC)cc2)[C@H]2c3cc(C(=O)N4CCCC4)n(CCc4ccc(O)c(O)c4)c3C[C@H]2CN1C(=O)c1ccccc1 | 1.65 | 0.269 | 0.0215 | 0.0359 | 1.33 | 2.26 | 1.11 | 2.61 (inactive) | 0.939 | -0.156
10 | CCCC[C@@H]1C[C@H]1[C@@H](NC(=O)c1cccnc1)c1ccc(Cl)cc1 | 1.58 | -1.02 | -0.423 | -1.77 | -1.69 | -0.549 | -0.977 | 0.188 (inactive) | -0.513 | 0.216
11 | C=C(C)[C@@H]1CC=C(C(O)C2C=CC3C(=O)NC(=O)C3N2Nc2ccc(Cl)cc2Cl)CC1 (stereo not given in full) | 0.917 | 0.403 | 0.0095 | 0.117 | 1.42 | 1.35 | 0.953 | 1.3 (inactive) | 1.2 | -0.0645
12 | O=C(NCc1ccccc1)[C@@H]1c2ccccc2C(=O)N(C2Cc3ccccc3C2)[C@H]1c1ccc(CO)cc1 | 0.335 | 0.0455 | 0.0017 | 0.526 | 0.501 | 1.02 | 0.971 | -2.38 (inactive) | 0.435 | -0.181
13 | [N-]=[N+]=NCc1ccccc1[C@@H]1OC(c2ccc(OCCCO)cc2)=N[C@]1(CCS(=O)(=O)c1ccccc1)C(N)=O | 0.339 | 0.852 | 0.175 | 0.647 | 1.33 | 2.06 | 1.34 | 1.81 (inactive) | 1.71 | -0.165
14 | NCCCCCNC(=O)[C@H]1C[C@H]2C(=O)N3CCC[C@H]3C(=O)N2[C@H]1c1ccc(O)cc1 | 1.39 | 1.06 | 0.197 | 0.457 | 0.698 | 1.62 | 1.23 | 0.0225 (inactive) | 1.52 | 0.399
15 | CCCC(=O)N(CCc1c[nH]c2ccccc12)[C@@H]1CC(C(=O)NCCO)=C[C@H](Oc2c(I)cc(CO)cc2OC)[C@H]1O | -0.279 | 0.809 | -0.0692 | 0.187 | -0.11 | -0.0724 | 0.315 | -0.667 (inactive) | -0.0945 | -0.214
16 | O=C(O)C1N=C(c2ccc(OCCCO)cc2)N(c2ccccc2)O1 (stereo not given) | 0.158 | 0.0642 | -0.0474 | 0.499 | 0.778 | -0.145 | 0.527 | 2.09 (inactive) | -0.288 | -0.136
17 | COc1ccc([Si](C)(C)[C@@H]2[C@@H](CC(=O)N3Cc4ccccc4C[C@H]3CO)O[C@]3(C(=O)N(Cc4cccc(N5CCC5=O)c4)c4ccccc43)[C@H]2C)cc1 | -0.0762 | 0.3 | -0.07 | 0.507 | 0.596 | 0.592 | 1.22 | -1.07 (inactive) | 0.113 | 0.35

— PubChem BioAssay
